# Laboratory results: the supplement of paper PMC13380429
# Assays:
# [1] = test system: Vero E6 infected with SARS-CoV-2; test: morphology score (similarity to uninfected cells); higher = more like uninfected cells; settings: 24 h
# [2] = test system: Vero E6 infected with SARS-CoV-2; test: SARS-CoV-2 infection rate relative to infected DMSO; higher = more infection, active = 60 or less; settings: 24 h
SMILES,morphology score [1],SARS-CoV-2 infection rate [2]
CN1CCN(CCCCN2C(=O)CN(/N=C/c3ccc(-c4ccc(Cl)cc4)o3)C2=O)CC1 [azimilide] (10 µM),0.0199,102% (inactive)
CCCC[P+](CCCC)(CCCC)Cc1ccc(NC(=O)[C@H](Cc2ccc3ccccc3c2)N/C(=N/C2CCCCC2)NC2CCCCC2)cc1 (10 µM),0.122,92% (inactive)
O=C(NC1CCNCC1)[C@@H]1CC[C@@H]2CN1C(=O)N2OS(=O)(=O)O [relebactam] (10 µM),0.0111,110% (inactive)
O=C(O)c1cccnc1 [niacin] (10 µM),0.195,102% (inactive)
CNc1nc(-c2ccc3c(N)n[nH]c3c2)cc(N2C[C@@H](C(=O)NC3CCCCC3)CC[C@H]2C)n1 (0.833333 µM),0.0384,106% (inactive)
O=C(Cn1ccnc1[N+](=O)[O-])NCc1ccccc1 [benznidazole] (10 µM),0.0566,112% (inactive)
NCCc1c[nH]c2ccc(O)cc12 [serotonin] (10 µM),0.0634,108% (inactive)
CNc1nc(C)nc(N[C@H]2CCC[C@@H](C(=O)NCc3ccc(C#N)cc3C(F)(F)F)C2)n1 (10 µM),-0.0488,104% (inactive)
O=C1CC[C@@](c2ccccc2)(C2CCN(Cc3ccc(I)cc3)CC2)C(=O)N1 [iododexetimide] (10 µM),-0.0136,100% (inactive)
CCc1cnc(N2CCC(c3nc(COc4ccc(-n5cnnn5)cc4)cs3)CC2)nc1 (10 µM),0.0438,97% (inactive)
CC(=O)Nc1c(I)cc(I)c(C(=O)O)c1I [acetriazoic-acid] (10 µM),0.138,112% (inactive)
O=[N+]([O-])c1cc(Cl)ccc1S(=O)(=O)N1CCN(Cc2ccccc2)CC1 (10 µM),-0.0654,112% (inactive)
Nc1ccn([C@H]2CO[C@@H](CO)S2)c(=O)n1 [apricitabine] (10 µM),0.071,108% (inactive)
Cc1ccc(O)c([C@H](CCN(C(C)C)C(C)C)c2ccccc2)c1 [tolterodine] (10 µM),0.35,77.5% (inactive)
CC(=O)OCC(=O)[C@@]1(O)[C@@H](C)C[C@H]2[C@@H]3CCC4=CC(=O)C=C[C@]4(C)[C@@]3(F)[C@@H](O)C[C@@]21C [betamethasone-acetate] (10 µM),-0.021,114% (inactive)
O=C(NCCN1CCC2(CC1)C(=O)NCN2c1cccc(F)c1)c1ccc2ccccc2c1 (10 µM),0.766,26% (active)
CC(=O)O[C@H]1C[C@@H]2CC[C@@H]3[C@H](CC[C@@]4(C)[C@H]3C[C@H]([N+]3(C)CCCCC3)[C@@H]4OC(C)=O)[C@@]2(C)C[C@@H]1[N+]1(C)CCCCC1 [pancuronium] (10 µM),0.254,102% (inactive)
CCOC(=O)c1ccccc1OC(N)=O [ethyl-2-(carbamoyloxy)benzoate] (10 µM),-0.102,108% (inactive)
Cn1cnc2c1c(=O)[nH]c(=O)n2C [theobromine] (10 µM),0.00515,108% (inactive)
O=C(Oc1ccc(Br)cc1)N1CCN2CCC1CC2 (10 µM),0.273,92% (inactive)
CC(C)(C)c1cc(/C=C(\C#N)C(N)=S)cc(C(C)(C)C)c1O [tyrphostin-AG-879] (0.833333 µM),0.166,102% (inactive)

SMILES,morphology score [1],SARS-CoV-2 infection rate [2]
O=C(Nc1ccccc1)c1ccccc1O [salicylanilide] (10 µM),-0.148,110% (inactive)
O=C(O)CNC(=O)c1c(O)c2ccccc2n(Cc2ccccc2)c1=O (10 µM),-0.000636,102% (inactive)
CC(C)(C)CC(C)(C)c1ccc(OCCOCC[N+](C)(C)Cc2ccccc2)cc1 [benzethonium] (10 µM),-0.104,108% (inactive)
COc1cc(N)c(Cl)cc1C(=O)NC1CCN(Cc2ccccc2)CC1 [clebopride] (10 µM),-0.0118,110% (inactive)
C[C@H](Nc1cc(NS(=O)(=O)N2CCC2)nc(SCc2cccc(F)c2F)n1)[C@@H](O)CO (10 µM),0.112,99% (inactive)
COc1ccc(-c2nc(C(=O)N3CCN(C)CC3)sc2-c2ccc(OC)cc2)cc1 (10 µM),0.211,93.5% (inactive)
C[C@H]1c2cccc(O)c2C(=O)C2=C(O)[C@]3(O)C(=O)C(C(N)=O)=C(O)[C@@H](N(C)C)[C@@H]3[C@@H](O)[C@@H]21 [doxycycline] (10 µM),0.0783,97% (inactive)
CNCc1ccc(-c2[nH]c3cc(F)cc4c3c2CCNC4=O)cc1 [rucaparib] (10 µM),0.234,83% (inactive)
CCOC(=O)c1ncn2c1[C@@H]1CCCN1C(=O)c1cc(OC)ccc1-2 (10 µM),0.286,95% (inactive)
CCOC(=O)NNc1ccc(N(CC)CC(C)O)nn1 (centres undefined) [cadralazine] (10 µM),0.0865,108% (inactive)
CC(C)(C)C(=O)OCOC(=O)[C@@H]1N2C(=O)[C@@H](/N=C/N3CCCCCC3)[C@H]2SC1(C)C [pivmecillinam] (10 µM),-0.0287,99% (inactive)
C#CC1(OCC(O)CN2CCN(c3cccc(C(F)(F)F)c3)CC2)CCCCC1 (centres undefined) [terciprazine] (10 µM),0.107,104% (inactive)
NC(=O)c1ccc2[nH]ccc2c1 (10 µM),0.192,87.5% (inactive)
O=C(O)c1ccccc1Nc1cccc(C(F)(F)F)c1 [flufenamic-acid] (10 µM),0.156,99.5% (inactive)
COc1ccc(C(=O)CC2(O)C(=O)Nc3c(Cl)ccc(Cl)c32)cc1 (centres undefined) (0.833333 µM),0.00554,95% (inactive)
O=C(CCCCCCNC(=O)c1cnc(N(c2ccccc2)c2ccccc2)nc1)NO (0.833333 µM),-0.13,106% (inactive)
CCc1ccccc1OC[C@@H](O)CN[C@H]1CCCc2ccccc21 (10 µM),0.0335,93% (inactive)
Cc1cn([C@H]2C[C@H](N=[N+]=[N-])[C@@H](CO)O2)c(=O)[nH]c1=O [zidovudine] (10 µM),-0.144,108% (inactive)
Cn1cccc1/C=C1\C(=O)NC(=O)c2ccccc21 (0.833333 µM),0.0943,100% (inactive)
CC(C)n1nccc1-c1ncccc1COc1cccc(O)c1C=O [voxelotor] (10 µM),0.188,102% (inactive)
CCn1c(N)c(C(=O)NC)c(=O)c2ccc(C#C[C@@](C)(O)COC)nc21 (10 µM),0.464,92% (inactive)

SMILES,morphology score [1],SARS-CoV-2 infection rate [2]
N#CCC1(n2cc(-c3ncnc4[nH]ccc34)cn2)CN(C2CCN(C(=O)c3ccnc(C(F)(F)F)c3F)CC2)C1 [itacitinib] (10 µM),0.22,97.5% (inactive)
C=CCOc1ccccc1OCC(O)CNC(C)C (centres undefined) [oxprenolol] (10 µM),-0.183,114% (inactive)
CN(C)c1cc(CNCC(C)(C)C)c(O)c2c1C[C@H]1C[C@H]3[C@H](N(C)C)C(O)=C(C(N)=O)C(=O)[C@@]3(O)C(O)=C1C2=O [omadacycline] (10 µM),0.179,97.5% (inactive)
Cc1cccc(-c2nn3c(c2-c2ccnc4ccc(C(N)=O)cc24)CCC3)n1 (10 µM),0.128,100% (inactive)
CN(C)[C@@H]1C(O)=C(C(N)=O)C(=O)[C@@]2(O)C(O)=C3C(=O)c4c(O)cccc4[C@@](C)(O)[C@H]3C[C@@H]12 [tetracycline] (10 µM),0.157,100% (inactive)
COc1ccc(CN(CCN(C)C)c2ncccn2)cc1 [thonzylamine] (10 µM),0.0251,110% (inactive)
COc1ccc2nc3cc(Cl)ccc3c(Nc3cc(CN4CCCC4)c(O)c(CN4CCCC4)c3)c2n1 [pyronaridine] (0.833333 µM),0.282,100% (inactive)
CC1=C(C(=O)O)N2C(=O)[C@@H](NC(=O)[C@H](N)c3ccccc3)[C@H]2SC1 [cephalexin] (10 µM),0.0139,112% (inactive)
COCC(=O)Nc1c(I)c(C(=O)NCC(O)CO)c(I)c(C(=O)N(C)CC(O)CO)c1I (centres undefined) [iopromide] (10 µM),-0.11,106% (inactive)
COc1cc(N)c(Cl)cc1C(=O)N[C@@H]1CCN(CCCOc2ccc(F)cc2)C[C@@H]1OC (racemic) [cisapride] (10 µM),-0.0266,112% (inactive)
NC(=O)[C@H]1CCS[C@@H]2C[C@]3(CCCN3C(=O)Cc3ccc(NC(=O)COc4ccc(Cl)cc4Cl)cc3)C(=O)N12 (10 µM),-0.263,111% (inactive)
O=P(O)(NCCCl)NCCCl [palifosfamide] (10 µM),-0.0297,107% (inactive)
OC1=c2ccccc2=C(NC2CCCCC2)/C1=C\c1ccccc1 (0.833333 µM),0.213,85.5% (inactive)
NS(=O)(=O)c1ccc(C(=O)O)cc1 [carzenide] (10 µM),0.174,102% (inactive)
CC(C)(C)c1cc(C(C)(C)C)c2c(c1)C(O)(C(F)(F)F)C(=O)O2 (racemic) (10 µM),0.239,95.5% (inactive)
CON [methoxyamine] (10 µM),0.192,99% (inactive)
Nc1ccc(O)c(C(=O)O)c1 [mesalazine] (10 µM),0.0799,93.5% (inactive)
Cc1c(I)c(=O)n(-c2ccccc2)n1C [iodoantipyrine] (10 µM),0.0311,118% (inactive)
N=C(N)NS(=O)(=O)c1ccc(N)cc1 [sulfaguanidine] (10 µM),0.00117,108% (inactive)
O=C1CNC(=O)CN1 [piperazinedione] (0.833333 µM),0.0804,106% (inactive)
